The values that follow come from paper PMC4336329 (PLoS ONE, 2015).

The whole screen tested about 310,000 compounds, of which about 14,000 (4.5%) showed an effect of 50% or more. Effects have a minus sign here. The sample as a whole holds a higher share of strong results than the screen did.
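Note: peak tail current of the secondary pulse compared with the same well before compound.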

Chain of human ether-à-go-go-related gene (hERG) potassium channel (Q12809 whole entry, looked up): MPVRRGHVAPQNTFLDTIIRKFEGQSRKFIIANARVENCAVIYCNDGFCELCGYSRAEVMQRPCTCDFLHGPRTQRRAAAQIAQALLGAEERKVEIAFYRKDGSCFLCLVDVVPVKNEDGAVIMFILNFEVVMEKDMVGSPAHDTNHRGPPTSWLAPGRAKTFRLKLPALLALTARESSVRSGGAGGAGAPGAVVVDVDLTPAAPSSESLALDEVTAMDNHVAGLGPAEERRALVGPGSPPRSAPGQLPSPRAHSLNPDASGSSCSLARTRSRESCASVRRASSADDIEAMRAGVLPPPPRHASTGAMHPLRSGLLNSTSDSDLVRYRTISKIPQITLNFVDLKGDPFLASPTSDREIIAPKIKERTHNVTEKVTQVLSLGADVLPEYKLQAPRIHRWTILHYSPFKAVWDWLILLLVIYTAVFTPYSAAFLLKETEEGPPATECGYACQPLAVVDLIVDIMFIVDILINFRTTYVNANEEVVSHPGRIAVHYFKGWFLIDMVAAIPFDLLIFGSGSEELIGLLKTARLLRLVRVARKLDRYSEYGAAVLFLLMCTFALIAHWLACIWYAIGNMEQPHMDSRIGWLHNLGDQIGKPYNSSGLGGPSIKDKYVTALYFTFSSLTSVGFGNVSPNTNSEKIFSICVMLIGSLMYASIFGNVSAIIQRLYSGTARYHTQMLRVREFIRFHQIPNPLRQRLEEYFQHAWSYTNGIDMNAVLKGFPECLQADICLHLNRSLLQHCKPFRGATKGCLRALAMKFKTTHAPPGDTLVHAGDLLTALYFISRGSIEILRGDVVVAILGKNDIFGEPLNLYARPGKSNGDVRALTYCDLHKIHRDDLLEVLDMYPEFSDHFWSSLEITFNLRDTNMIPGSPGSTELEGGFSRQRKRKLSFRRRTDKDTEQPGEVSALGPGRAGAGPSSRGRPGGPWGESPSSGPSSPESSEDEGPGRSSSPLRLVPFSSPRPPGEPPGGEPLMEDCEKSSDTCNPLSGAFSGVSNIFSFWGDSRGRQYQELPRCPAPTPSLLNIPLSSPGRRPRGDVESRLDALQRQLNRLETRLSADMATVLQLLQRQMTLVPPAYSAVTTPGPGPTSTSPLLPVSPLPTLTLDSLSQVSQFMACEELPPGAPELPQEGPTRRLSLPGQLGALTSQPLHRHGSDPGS

The test concerns the target human ether-à-go-go-related gene (hERG) potassium channel (human, UniProt Q12809). Kind of test: primary screen, population patch clamp on CHO cells stably expressing hERG; higher = less effect of the substance.
Regarding `Cc1nn(CC(=O)Nc2ccc(S(=O)(=O)N(C)C)cc2)c(C)c1[N+](=O)[O-]`, the “hERG current change (%, negative = inhibition) at 10uM” value is listed as -5.89%.

For `Cc1[nH]nc2c1C(c1ccco1)C(C#N)=C(N)O2` (centres unmarked), the “hERG current change (%, negative = inhibition) at 10uM” value was determined as 18.4%. The figure for `CC(=O)OC1N=C(c2ccccc2Cl)c2cc(Br)ccc2NC1=O` (centres unmarked) is -40.3%; for `NS(=O)(=O)c1cc(C(=O)OCC(=O)Nc2ccccc2[N+](=O)[O-])ccc1Cl` it is -6.13%. Take `Cc1cccc(C(=O)NC(C)c2ccc(-n3ccnc3)cc2)c1C` (centres unmarked): the “hERG current change (%, negative = inhibition) at 10uM” value is reported as -42.2%.

For the molecule `CC1CCN(CCOCCOc2ccccc2Br)CC1`, the “hERG current change (%, negative = inhibition) at 10uM” value was -30.1%.

For the molecule `CCOc1ccccc1Nc1cc(C)nc2ccc(C)cc12`, the “hERG current change (%, negative = inhibition) at 10uM” value is -70.1%. The figure for `CCCCCCNC(=O)N[C@@H](C(=O)NCCC[C@H]1CN2C(=NC[C@@H]2Cc2ccccc2)N1CCc1cccc(OC)c1)C(C)C` is -18.7%. Regarding `Cl.O=C(CCCN1CCC(c2ccccc2)C1)c1ccc2c(c1)OCCO2` (centres unmarked), the “hERG current change (%, negative = inhibition) at 10uM” value is -70.3%. For `CC1CC(C)(C)NC(=S)N1CCC(=O)Nc1ccc2c(c1)OCCO2` (centres unmarked), the “hERG current change (%, negative = inhibition) at 10uM” value is 18.3%. Under `CSc1ccc(C(=O)C2CCCN(C)C2)cc1` (centres unmarked) stands -23.1%. Under `Br.COc1cccc(CNCC2CCCO2)c1` (centres unmarked) stands 13.9%; under `CCCOc1ccc(-c2nc(N3CCN(C)CC3)c3ccccc3n2)cc1`, -21.6%. The figure for `CCOc1cc2[nH]c(=S)n(CCC(=O)NCc3ccco3)c(=O)c2cc1OCC` is 23.6%; for `Cc1ccccc1C(=O)NC(NC(=S)Nc1ccc(S(N)(=O)=O)cc1)C(Cl)(Cl)Cl` (centres unmarked) it is 19.3%.

For `COCCNC(=O)COc1ccc(C)c(C)c1`, the “hERG current change (%, negative = inhibition) at 10uM” value was 3.36%. The figure for `CC(C)C(=O)Nc1ccc([N+](=O)[O-])cc1Br` is -5.22%; for `COc1ccccc1Nc1nc(N)nc(CN2CC(C)CC(C)C2)n1` (centres unmarked) it is -73.8%. Under `CN1CCN(C(=O)C2=C[C@@H](C3CCCCC3)C[C@@H](OCc3ccc(CO)cc3)O2)CC1` stands -13.6%. Under `NC(=S)N/N=C1\CC(c2ccc3c(c2)OCCO3)Oc2ccc(F)cc21` (centres unmarked) stands 12.9%.

Consider `Cc1cccc(-c2sc(Nc3ccccc3)n[n+]2-c2ccccc2)c1.[Cl-]`, for which the “hERG current change (%, negative = inhibition) at 10uM” value is -72%. The figure for `O=C(Nc1ccccc1N1CCOCC1)c1ccc(S(=O)(=O)NCc2ccco2)cc1` is -15.7%; for `CCOc1ncccc1C(=O)N(CC)CC(=O)NCc1ccc(Cl)cc1` it is 1.69%. Under `COc1ccccc1C(=O)Nc1cc(Cl)ccc1-n1cncn1` stands 0.114%; under `Cc1ccc(Nc2nc(NCc3ccco3)c3ccccc3n2)cc1.Cl`, 16.9%. The figure for `O=C(C[n+]1cc(-c2ccccc2)n2c1CCCCC2)c1ccc(Br)cc1.[Br-]` is -52.7%; for `CCOC(=O)Nc1ccc2c(c1)N(C(=O)CCN(C)C)c1ccccc1CC2` it is -40.7%; for `CCOc1ccccc1NC(=O)CSc1nnc2ccc(-c3ccncc3)nn12` it is -54.3%.

`CC(C)(C)n1cn[nH]c1=S`: the “hERG current change (%, negative = inhibition) at 10uM” value is on record as 22%. The figure for `CC(C)(C)c1cc(NC(=O)COC(=O)c2ccc(O)cc2O)n(-c2ccccc2)n1` is -79.3%; for `CC1CCN(C(=O)C(NS(=O)(=O)c2cccc3nsnc23)C(C)C)CC1` (centres unmarked) it is -5.48%. The figure for `COC(=O)C1=C(C)N(Cc2ccccc2)C(=NCCc2ccccn2)N[C@H]1c1cccc(F)c1` is -60.4%; for `Cc1cccc(-n2c(C)cc(/C=N/n3cnnc3)c2C)c1` it is -0.869%.

Turning to `COc1ccccc1N1CCN(C(=O)CCN2C(=O)c3cccc4cccc(c34)C2=O)CC1`, the “hERG current change (%, negative = inhibition) at 10uM” value is on record as 15.5%. Under `CCOC(=O)C1(CCCc2ccccc2)CCN(C2CCCC2)CC1` stands -69.7%; under `Cc1cc(C(=O)N2CCCC(CCC(=O)N3CCN(c4ccccn4)CC3)C2)c(C)o1` (centres unmarked), -9.16%.

As to `Cc1ccc(-c2nnc(N3CCN(C(=O)c4ccco4)CC3)c3ccccc23)cc1`, the “hERG current change (%, negative = inhibition) at 10uM” value is listed as -75.2%. The figure for `COCCN1C(=O)N[C@@H](c2ccccc2)[C@@H](C(=O)OC)[C@H]1C` is 2.28%; for `COCCCNC(=S)N(Cc1cccnc1)Cc1ccc(OC)c(OC)c1` it is 12.4%. Under `CC(C)C(OC(=O)c1nsc(Cl)c1Cl)C(=O)NC1CCCCC1` (centres unmarked) stands -17.7%; under `COc1ccc(C(C(O)C(=O)c2c[nH]c3ccccc23)N2CCN(c3ccc(OC)cc3)CC2)cc1` (centres unmarked), -7.36%. The figure for `CCCN(CCC)CCCNC(=O)c1cc2c(-c3ccc(OC)c(OC)c3)nn(C)c2s1` is -6.94%.

As to `COc1ccc(-c2noc(CCC(=O)NC3CCN(Cc4ccccc4)CC3)n2)cc1`, the “hERG current change (%, negative = inhibition) at 10uM” value is given as -45.7%. In the case of `CC(=O)Nc1ccc(C2C(=O)c3ccccc3C2=O)cc1`, the “hERG current change (%, negative = inhibition) at 10uM” value is 21.4%. For `O=C(C1CCC1)N1CCC(O)(c2cccc(F)c2)CC1`, the “hERG current change (%, negative = inhibition) at 10uM” value is on record as 14.6%. Under `O=C1CN(C(=O)/C=C/c2ccc(Cl)cc2Cl)CCN1` stands -19.2%; under `O=S1(=O)CCN(Cc2ccc(Cl)c(Cl)c2)CC1`, 6.46%.

Take `CCc1noc(C)c1C(=O)NC1CCCc2c1cnn2-c1ccc(C(C)(C)C)cc1` (centres unmarked): the “hERG current change (%, negative = inhibition) at 10uM” value is given as 10.2%. The figure for `CC1=CCC2C(=O)N(c3ccc(C)cc3)C(=O)C2C1` (centres unmarked) is -4.42%; for `Cc1ccc(-c2cc(-c3ccccc3)nc(N(C)N)n2)cc1` it is 16.7%; for `COc1ccc(OC)c(-n2nnnc2SCC(=O)Nc2nc(C)c(C)s2)c1` it is -1.73%. Under `c1ccc(N2CCN(c3nc4cc5c(cc4s3)OCO5)CC2)cc1` stands -11.2%. `O=C(CSc1nc(=O)n(CCCN2CCOCC2)c2c1CCCC2)Nc1ccccc1Cl`: the “hERG current change (%, negative = inhibition) at 10uM” value amounted to -42.9%. For `CC(C)(C)NC(=O)CSC(=Nc1ccccc1F)NC#N`, the “hERG current change (%, negative = inhibition) at 10uM” value is -0.709%.

Consider `CC1(C)Cc2cccc(OCC(=O)Nc3ccccc3N3CCOCC3)c2O1`, for which the “hERG current change (%, negative = inhibition) at 10uM” value is -10.8%. The figure for `O=C(C1CCCN(c2ncnc3c2nc2n3CCCCC2)C1)N1CCCCC1` (centres unmarked) is -18.2%; for `COc1ccc(N(Cc2ccccc2)S(=O)(=O)c2cc(C(=O)O)ccc2Cl)cc1` it is 5.3%; for `COc1cccc(CC2(CO)CCN(S(=O)(=O)N(C)C)CC2)c1` it is 11.9%. Under `CCN(CC(=O)NCc1ccc(Cl)cc1)C(=O)/C=C/c1ccc(Cl)c([N+](=O)[O-])c1` stands -67.6%.

As to `Cc1ccc(CNC(=O)CN2C(=O)CSc3ccc(S(=O)(=O)N4CCC(C)CC4)cc32)cc1`, the “hERG current change (%, negative = inhibition) at 10uM” value is recorded as -27.4%. Under `CCOc1ccccc1CN1CCN(C2CCC2)CC1CCO` (centres unmarked) stands 27.4%; under `COc1ccc(/C(N)=N/OC(=O)CCCc2ccccc2)cc1`, -11.3%.

`O=C1CC(N2CCCCC2)C(=O)N1c1ccccc1` (centres unmarked): the “hERG current change (%, negative = inhibition) at 10uM” value came out at -3.42%.

In the case of `O=C(NCc1ccc2c(c1)OCO2)Nc1ccc([N+](=O)[O-])cc1`, the “hERG current change (%, negative = inhibition) at 10uM” value is 21.1%. The figure for `O=C(C1CCN(S(=O)(=O)c2ccccc2)CC1)N1CCN(Cc2ccc3c(c2)OCO3)CC1` is -28.9%; for `Cc1cccc(NC(=O)/C(=C/c2cccc([N+](=O)[O-])c2)NC(=O)c2cccs2)c1` it is 10.2%. For `CN(CC(=O)Nc1cccc(F)c1)C(=O)/C=C/c1ccc2ccccc2n1`, the “hERG current change (%, negative = inhibition) at 10uM” value is 7.19%. Turning to `COc1ccc(/C=N/Nc2ccc(C(F)(F)F)cc2[N+](=O)[O-])cc1`, the “hERG current change (%, negative = inhibition) at 10uM” value amounted to 5.35%. Regarding `Cc1cc(C)c[n+](CC(=O)c2ccc(-c3ccccc3)cc2)c1.[Br-]`, the “hERG current change (%, negative = inhibition) at 10uM” value was -45.3%. Under `COc1ccc(C2C3(C#N)C(N)=NC(OC)(OC)C23C#N)cc1` (centres unmarked) stands -53.4%; under `O=C(c1cc(F)ccc1F)N1CCC(N2CCC(C(=O)N3CCCC3)CC2)CC1`, 6.92%; under `CC[C@H]1C2C[C@H]3[C@@H]4N(C)c5ccccc5C45C[C@H](C2[C@H]5O)N3[C@@H]1O` (some centres unmarked), -43.8%. The figure for `COc1ccc(-c2cc(=O)oc3cc(OCC(=O)NCCCn4ccnc4)ccc23)cc1` is -65.4%; for `Cc1ccc(C(CNS(=O)(=O)c2ccc(F)cc2)N2CCN(C)CC2)cc1` (centres unmarked) it is -58.3%. Consider `COc1cccc(/C=C2\SC(=O)NC2=O)c1OCc1ccc(C(=O)O)cc1`, for which the “hERG current change (%, negative = inhibition) at 10uM” value was 9.69%. The figure for `O=C(CSc1nnc(Cc2ccccc2)o1)Nc1ccc2c(c1)OCO2` is 10.5%; for `CC12CCC(=O)N1C(C(=O)N1CCN(S(=O)(=O)c3ccc(F)c(F)c3)CC1)CS2` (centres unmarked) it is -53.7%; for `O=C(CN1C(=O)CSc2ncccc21)N1CCOCC1` it is -6.66%. The figure for `Cc1ccc(NC(=O)c2cccc(S(=O)(=O)NCc3ccccc3)c2)nc1` is -50.7%. The figure for `Cc1ccc(C)c(S(=O)(=O)N2CCN(CC(=O)Nc3cc(C)on3)CC2)c1` is -12.6%; for `OCC1(CCOc2ccccc2)CCN(Cc2nc3ccc(F)cc3[nH]2)CC1` it is -55%. On to `COC(=O)Nc1ccc(S(=O)(=O)N(CCO)CC(F)(F)C(F)F)cc1`, for which the “hERG current change (%, negative = inhibition) at 10uM” value was 18.3%.

In the case of `CCOc1ccc(N2CC(C(=O)N3CCN(c4ccccn4)CC3)CC2=O)cc1` (centres unmarked), the “hERG current change (%, negative = inhibition) at 10uM” value is listed as -59%. For the molecule `COc1cc(OC)cc(-n2nnnc2SCC(=O)Nc2nc3c(s2)CCCC3)c1`, the “hERG current change (%, negative = inhibition) at 10uM” value is given as 7.1%. Under `COc1ccc(CCN(C)CCC(=O)Nc2cccc(C)c2)cc1OC.Cl` stands -65.8%; under `Cc1ccc(CSCC(=O)N(C)CC(=O)Nc2ccc(C)cc2)cc1`, -2.48%; under `O=C(CCc1nnc(CCCCc2ccccc2)o1)N1CCCCC1CCO` (centres unmarked), -1.73%. Under `COc1ccc(CNC(=O)c2cc(=O)c3cc(C)c(C)cc3o2)cc1` stands 19.3%. For the molecule `O=S(=O)(NCCCc1ccccc1)c1ccccc1`, the “hERG current change (%, negative = inhibition) at 10uM” value was 10.3%.
